Measurements taken from PMC10726135, “HNF4α isoforms regulate the circadian balance between carbohydrate and lipid metabolism in the liver”.
The full ranking holds about 18,000 sequences; the median of “log2 normalized intensity” is about 0.39, and the highest 2% start at about 6.6. Many of the other results were omitted from the sample, so the highest values are more common in it than they were.

What follows are sequences tested against T1, HNF4alpha2 (COS-7 nuclear extract) (Homo sapiens, UniProt P41235 1-474) (assay: protein-binding microarray; COS-7 nuclear extract on double-stranded Agilent 4x180k PBM; binding buffer, salt, pH and temperature not given in the material; high values mean tight binding). Details: chain copies: 2; label: 3' end of strand 1 on the slide; dsDNA, one strand shown.
T1 sequence: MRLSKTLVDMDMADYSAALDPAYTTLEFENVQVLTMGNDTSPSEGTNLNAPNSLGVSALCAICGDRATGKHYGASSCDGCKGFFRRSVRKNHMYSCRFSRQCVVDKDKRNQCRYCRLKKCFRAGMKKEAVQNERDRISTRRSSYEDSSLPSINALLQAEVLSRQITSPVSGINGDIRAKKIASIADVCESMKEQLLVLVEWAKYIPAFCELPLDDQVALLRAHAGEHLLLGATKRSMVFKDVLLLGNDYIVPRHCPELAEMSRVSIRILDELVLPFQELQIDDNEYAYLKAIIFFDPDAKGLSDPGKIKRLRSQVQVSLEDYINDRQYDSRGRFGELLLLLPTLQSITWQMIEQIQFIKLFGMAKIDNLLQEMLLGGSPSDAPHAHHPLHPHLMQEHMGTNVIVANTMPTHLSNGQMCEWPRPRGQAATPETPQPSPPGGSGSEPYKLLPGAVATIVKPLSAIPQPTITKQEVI
In short: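 Binding signal was defined as the normalized, background-corrected gProcessedSignal reported by Agilent software. It came from nuclear extracts of COS-7 cells transiently transfected with a human HNF4α isoform expression vector, applied to a custom Agilent SurePrint G3 4x180k array. That array held ~44,000 test sequences in quadruplicate as double-stranded ~60-nt oligonucleotides, and bound HNF4α was imaged at 2-µm resolution on an Agilent G2565CA scanner.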

Sequence | binding signal
ACTTTGGAACTCAGTTAATGTACAGAGTATGCCTAGGGAGATTAGAGTATCGGTCGA | 0.375 log2 normalized intensity
GCCAAGCTCTGGGCTAGTCCCTGAGTATTAGCCTAGGGAGATTAGAGTATCGGTCGA | -0.902 log2 normalized intensity
AGTGCTGCATGCAAAAAGGCTGACCTTTGAGCCTAGGGAGATTAGAGTATCGGTCGA | 7.82 log2 normalized intensity
CTTGTAAGCCACAGTACAAAGGTGAGCTTTGCCTAGGGAGATTAGAGTATCGGTCGA | 3.57 log2 normalized intensity
CCATGGTAAGAACTACAGTTGACCTTTGAAGCCTAGGGAGATTAGAGTATCGGTCGA | 7.38 log2 normalized intensity
ATGTGGGGAAACTGGACTGTAATTTGTGGTGCCTAGGGAGATTAGAGTATCGGTCGA | 1.43 log2 normalized intensity
AATCAACCTTTGATCGTTTGCATGCAGGGCGCCTAGGGAGATTAGAGTATCGGTCGA | 3.25 log2 normalized intensity
GCAGTTCCTGATCTTTGACCTGGAGCATGAGCCTAGGGAGATTAGAGTATCGGTCGA | 4.61 log2 normalized intensity
ATGACCTTTACCCCCATTTGGTAATGGGCCGCCTAGGGAGATTAGAGTATCGGTCGA | 4.83 log2 normalized intensity
TGCTCAGGGAGAAGCAAATATGTGTCCTCTGCCTAGGGAGATTAGAGTATCGGTCGA | 0.314 log2 normalized intensity
AGAGCCTAGTTCATTGCAATTACTCAATAAGCCTAGGGAGATTAGAGTATCGGTCGA | -0.91 log2 normalized intensity
CAAACGAGACTTTGGACTTTGGACTTGGGAGCCTAGGGAGATTAGAGTATCGGTCGA | 10.5 log2 normalized intensity
GTGGTCCTAAAATTGACCTTTGATCACTCAGCCTAGGGAGATTAGAGTATCGGTCGA | 9.68 log2 normalized intensity
CACACTGCAGCAAAACTTTAGGACTTTGAAGCCTAGGGAGATTAGAGTATCGGTCGA | 3.31 log2 normalized intensity
AGGGAGGGGAGAGGGGGTTAAAGGTTATTTGCCTAGGGAGATTAGAGTATCGGTCGA | 4.97 log2 normalized intensity
CCATCAGTGGACTTTGACCTTGTTTTCAATGCCTAGGGAGATTAGAGTATCGGTCGA | 9.03 log2 normalized intensity
CTTTGGCCAAGGGCAGTGTTTGCCCAGCTTGCCTAGGGAGATTAGAGTATCGGTCGA | 0.106 log2 normalized intensity
TCCTTTTGACCACAGTTATCTCCCCAGCTTGCCTAGGGAGATTAGAGTATCGGTCGA | 2.47 log2 normalized intensity
ACCTTTGACCCTTCTCTGGGAGAAAGGGAGGCCTAGGGAGATTAGAGTATCGGTCGA | 2.99 log2 normalized intensity
GGGGAAATGACCTTTGTCCAGCTGTGCCGAGCCTAGGGAGATTAGAGTATCGGTCGA | 6.11 log2 normalized intensity
TCTGATACATTGGACAACTGTACTTTGGACGCCTAGGGAGATTAGAGTATCGGTCGA | 7.2 log2 normalized intensity
ACAGATGTAGACATTGGAATGCGGGCTCCAGCCTAGGGAGATTAGAGTATCGGTCGA | -0.394 log2 normalized intensity
CTCCTCCCTCAGGGATCTTTGCACTTGATGGCCTAGGGAGATTAGAGTATCGGTCGA | 1.32 log2 normalized intensity
TCTGTATGTCTAAGGTTTCTCAGCCCCATCGCCTAGGGAGATTAGAGTATCGGTCGA | 4.27 log2 normalized intensity
GTGGGAGAAAGCTTTGGACTTTGGGCTGTGGCCTAGGGAGATTAGAGTATCGGTCGA | 5.72 log2 normalized intensity
ATGAAGATATATTCCTTCAGGAAGGCCTGTGCCTAGGGAGATTAGAGTATCGGTCGA | 0.708 log2 normalized intensity
TTTGGCCCCCAGAGCCCCGTGTCTCCCTACGCCTAGGGAGATTAGAGTATCGGTCGA | 4.6 log2 normalized intensity

Sequence | binding signal
TCCCACTAGGTGGCGCTGTTGACCTTGAAAGCCTAGGGAGATTAGAGTATCGGTCGA | 3.09 log2 normalized intensity
CCGCGGCGGGCCCTCGACCTTTGCCCTCCAGCCTAGGGAGATTAGAGTATCGGTCGA | 9.87 log2 normalized intensity
AGCAAAGGTCATCCTGGGCTACCGATATGAGCCTAGGGAGATTAGAGTATCGGTCGA | 0.737 log2 normalized intensity
GTGAGGTCACAGTATTCATTCCCCTAGTATGCCTAGGGAGATTAGAGTATCGGTCGA | 2.55 log2 normalized intensity
TCCAGCATTCTTTTCCCCATACCAGGCAGTGCCTAGGGAGATTAGAGTATCGGTCGA | 2.37 log2 normalized intensity
TTTTCTTGGACTTTGGTCATCCTTTACTTTGCCTAGGGAGATTAGAGTATCGGTCGA | 6.04 log2 normalized intensity
CACATTGCAGTATGCCCCCCCACCCCACACGCCTAGGGAGATTAGAGTATCGGTCGA | 6.96 log2 normalized intensity
TAGCACTTTGGACCTCCACTTTGGAGGGGGGCCTAGGGAGATTAGAGTATCGGTCGA | 1.7 log2 normalized intensity
GGGCAGCAAACCTACCTGAACTTTGCCCCAGCCTAGGGAGATTAGAGTATCGGTCGA | 7.99 log2 normalized intensity
ACTTTGACCTTGGCACTGAAGAATGTCTAAGCCTAGGGAGATTAGAGTATCGGTCGA | 1.8 log2 normalized intensity
CATCATCTTGTAATCTGCTTCCAGTTCCATGCCTAGGGAGATTAGAGTATCGGTCGA | 0.0747 log2 normalized intensity
ACCGACCTTTGGTTCCTGAACTCAAACCCCGCCTAGGGAGATTAGAGTATCGGTCGA | 2.57 log2 normalized intensity
TTTGGAATTGTGTCACTCCCCAGGAATGTGGCCTAGGGAGATTAGAGTATCGGTCGA | 1.89 log2 normalized intensity
AGGGTTCAAACTCCAGCTCTGATACTTTCTGCCTAGGGAGATTAGAGTATCGGTCGA | 3.12 log2 normalized intensity
CAGTGGTAACCACAGTACTGTCTTTTTGCCGCCTAGGGAGATTAGAGTATCGGTCGA | -0.854 log2 normalized intensity
GGGGTCAAAGTCCCCTGAGCTTGAGTCCATGCCTAGGGAGATTAGAGTATCGGTCGA | 5.36 log2 normalized intensity
GCTGAGGAATTTGGACTTCAGCCCAGGCTGGCCTAGGGAGATTAGAGTATCGGTCGA | 3.66 log2 normalized intensity
TCTTAACATCAGAAGTTGGACTTTGTACATGCCTAGGGAGATTAGAGTATCGGTCGA | 9.62 log2 normalized intensity
GATGTTCTACACTGCTTACCCTGCAGTGTGGCCTAGGGAGATTAGAGTATCGGTCGA | 0.052 log2 normalized intensity
CCTGACCTGCCCTTTGTCCCTCCTGCTAGTGCCTAGGGAGATTAGAGTATCGGTCGA | 3.3 log2 normalized intensity
AGCAGCCTCAGTGGCTCACAAATGGAGTTTGCCTAGGGAGATTAGAGTATCGGTCGA | 0.801 log2 normalized intensity
ACAGCACTGACCTTTGAGAGTCAACACTGAGCCTAGGGAGATTAGAGTATCGGTCGA | 2.58 log2 normalized intensity
CTCTGATCCTAGTCTTTGCCCCACTGCAAGGCCTAGGGAGATTAGAGTATCGGTCGA | 2.95 log2 normalized intensity
ATTGGGATGGAGTAACTTGCTAAGTATAAAGCCTAGGGAGATTAGAGTATCGGTCGA | -0.531 log2 normalized intensity
CTACTACTTGACCTTTGAAACATATCCAGAGCCTAGGGAGATTAGAGTATCGGTCGA | 5.48 log2 normalized intensity
ATTGTGATTCCTGTGATACCTTCTTTGCCTGCCTAGGGAGATTAGAGTATCGGTCGA | 1.13 log2 normalized intensity
GGTGTGAGAGGGCAAAGGTCACAGCATTAGGCCTAGGGAGATTAGAGTATCGGTCGA | 6.76 log2 normalized intensity
